Screens from PubChem BioAssay.
Only some compounds are listed: those with a hit (about 22% of all), similar ones and a draw of the others.
CYP2C9 inhib – blockers of cytochrome P450 2C9 activity – biochemical, luminescence, ADME assay, primary screen | AID 777, 2007 | CYP2C9 Supersomes, luciferin-H conversion | P11712 | inhibition, % at 5 µM | 96,000 tested, 20% active;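 active means blocking of liver enzyme CYP2C9 beyond about 50% at 5 µM, limit read from the data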
Target sequence (P11712 whole entry, looked up): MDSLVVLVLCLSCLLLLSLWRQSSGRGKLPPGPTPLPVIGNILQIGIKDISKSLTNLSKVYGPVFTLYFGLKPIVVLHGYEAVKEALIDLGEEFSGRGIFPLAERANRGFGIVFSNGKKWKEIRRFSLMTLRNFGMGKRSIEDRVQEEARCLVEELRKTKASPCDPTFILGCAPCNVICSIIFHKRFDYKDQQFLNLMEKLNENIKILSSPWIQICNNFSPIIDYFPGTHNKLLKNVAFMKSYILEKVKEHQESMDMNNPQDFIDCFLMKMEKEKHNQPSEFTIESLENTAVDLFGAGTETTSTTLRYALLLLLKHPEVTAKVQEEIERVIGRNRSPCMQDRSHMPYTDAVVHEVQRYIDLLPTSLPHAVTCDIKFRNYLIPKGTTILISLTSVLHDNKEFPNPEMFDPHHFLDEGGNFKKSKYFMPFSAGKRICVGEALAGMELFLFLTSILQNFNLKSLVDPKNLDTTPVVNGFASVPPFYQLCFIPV
CYP2C9 activ – human CYP2C9 activators, primary screen, biochemical, luminescence; Cytochrome P450 2C9 (Homo sapiens), P11712; 96,000 tested, 1.4% active; activation factor at 5 µM; recombinant CYP2C9, luciferin-H conversion; stronger effect = higher value; factor 1 = untreated enzyme, 0 = blocked; AID 1024, 2008;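 active means activation factor of 2 or more for CYP2C9 at a 5 µM dose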
CYP2C19 activ – human CYP2C19 activators, primary screen, biochemical, luminescence | recombinant CYP2C19, luciferin-H EGE luminescence; stronger effect = higher value; 0 = fully inhibited enzyme, 1 = untreated enzyme | Cytochrome P450 2C19 (Homo sapiens), P33261 | 96,000 tested, under 10 active | activation factor at 5 µM;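 active means activation factor of at least 2 at 5 µM in the primary screen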
CYP2C19 inhib – blockers of cytochrome P450 2C19 activity – biochemical, luminescence, ADME assay, primary screen. inhibition, % at 5 µM. CYP2C19 Supersomes, luciferin-H EGE luminescence, 30 min. 96,000 tested, 21% active;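 active means CYP2C19 inhibition above a set limit at 5 µM in the primary screen, cut at about 50% in these data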
Measles CPE – compounds protecting cells from measles virus cytopathic effect, primary screen, measles RdRp inhibitor project, single point, MLSMR library, absorbance | Measles virus-infected cells, CPE protection | 140,000 tested, 1.5% active | protection (pct of control), % at 4 µM; in the data active means protection mostly above about 24%, no sharp cut-off; inactive means mostly below about 26%
Numbers stand for hits; n = inactive; x = no result given.

SMILES	CYP2C9 inhib	CYP2C9 activ	CYP2C19 activ	CYP2C19 inhib	Measles CPE
CCCc1cc(=O)[nH]c(-n2[nH]c3c(c2=O)CCCC3)n1	n	n	n	n	n
N[C@@H](Cc1ccccc1)c1nnc(SCc2ccccc2Cl)o1	n	n	n	78.9	n
CCOC(=O)N1CCN(c2ccc(C(=O)c3ccccc3)cc2F)CC1	86.9	n	n	76.5	n
COC(=O)CSc1nc(N)c(C#N)c(C(C)C)c1C#N	n	n	n	59.4	n
Clc1ccc(N2CCN(c3ncnc4c3oc3ccccc34)CC2)cc1	n	n	n	n	x
O=C(Nc1ccncc1)c1cccc(F)c1	n	n	n	56.2	n
COc1cccc(NC(=O)CCc2nc(-c3ccccc3F)no2)c1	60	n	n	n	n
Cn1c(=O)c2cc(S(=O)(=O)NC(C(=O)Nc3cccc(F)c3)c3ccccc3)ccc2n(C)c1=O (stereo not drawn)	n	n	n	n	n
CCCCCn1c(SCC#N)nc2cc(C(=O)NCC3CCCO3)ccc2c1=O (stereo not drawn)	n	n	n	n	n
O=C(CSc1nc2cccnc2n1Cc1ccccc1)NCc1ccco1	n	n	n	58.5	n
O=C(c1ccc(CS(=O)(=O)c2ccccc2)o1)N1CCN(c2ncccn2)CC1	64	n	n	54	n
O=S(=O)(c1cc(Cl)ccc1Cl)N1CC2CCCN2c2ccc(C(F)(F)F)cc21 (stereo not drawn)	82	n	n	n	n
COc1ccc(NC(=O)C2CCN(c3nc(C)nc4c3CCC4)CC2)cc1	n	n	n	n	n
CCOC(=O)C(NCCc1ccc(F)cc1)(NC(=O)CC)C(F)(F)F (stereo not drawn)	x	x	x	x	n
COC(=O)c1c(C)oc2ccc(NS(=O)(=O)c3cccs3)cc12	92	n	n	97	n
Cc1cc(C)nc(SCCc2ccncc2)n1	n	n	n	73	n
c1ccc(C2C3=C(Nc4ncnn42)c2ccccc2CCC3)cc1 (stereo not drawn)	n	n	n	52	n
O=C(Cc1ccc(Cl)cc1)NNC(=O)c1cnccn1	x	x	x	x	n
Nc1c(C(=O)c2ccccc2)sc2snc(SCC(=O)c3ccccc3)c12	83.2	n	n	n	n
Clc1ccccc1OCc1nnc(-c2ccccc2Br)o1	n	2.1	n	n	n
CCOC(=O)CN1C(=O)C(O)(CC(=O)c2ccc3c(c2)CCCC3)c2ccccc21 (stereo not drawn)	x	x	x	x	n
COc1ccc(-c2c(C)n([O-])c(C)c(C)[n+]2=O)cc1OC	n	n	n	n	n
COc1cc(OC)c(C2SCCS2)c(OC)c1	x	x	x	x	33
COC(=O)c1cc2n3ccccc3c(C)c(-c3ccccc3)c-2c1C(=O)OC	81	n	n	54	n
Cc1onc(-c2ccccc2Cl)c1C(=O)N1CCN=C1SCc1cccnc1	94	n	n	97	n
SMILES	CYP2C9 inhib	CYP2C9 activ	CYP2C19 activ	CYP2C19 inhib	Measles CPE
CCCc1ccc(OCc2ccc(C(=O)N3CCN(c4ccccn4)CC3)o2)c(OC)c1	57.3	n	n	56.6	n
CCCc1cc(C(=O)NCCc2ccc(OC)c(OC)c2)no1	68.5	n	n	94.0	n
CCC1S/C(=N/C(=O)NC2CCCCC2)NC1=O (stereo not drawn)	x	x	x	x	n
O=C(N/N=C\c1ccc(Sc2ccccn2)o1)c1cccc(Br)c1	82.1	n	n	83.9	n
Cc1sc2ncnc(SC(C)C(=O)N3c4ccccc4Sc4ccccc43)c2c1C (stereo not drawn)	x	x	x	x	n
COc1cccc(C(=O)Cn2c(Br)nc3c2c(=O)n(C)c(=O)n3C)c1	n	n	n	n	n
O=C(CSc1ccc(-c2cccs2)nn1)N1CCCCCC1	x	x	x	x	n
COCCn1c(=NC(=O)CSC(C)=O)sc2cc(OC)ccc21	n	n	n	n	n
C=CCn1c(=N)c(C(=O)OC)cc2c(=O)n3cccc(C)c3nc21	n	n	n	n	x
O=c1c2ccccc2[nH]c(=S)n1CCN1CCN(Cc2ccccc2)CC1	n	n	n	n	n
C=CCn1c(SCc2ccc(C#N)cc2)nnc1-c1cccc(OC)c1	64.2	n	n	90.6	n
Cc1ccc2nc(SCC(=O)NC(=O)NCc3ccco3)[nH]c2c1	71	n	n	80	n
O=C(NCCc1c[nH]c2ccccc12)C1CCN(c2nnc(N3CCCC3=O)s2)CC1	n	n	n	n	n
CN(C)c1ccc(-c2nc3n(n2)C(c2cccnc2)C2=C(CC(C)(C)CC2=O)N3)cc1 (stereo not drawn)	n	n	n	n	n
